Consider 5 compounds from PubChem BioAssay (NCATS).

Structures are written as SMILES. Inconclusive results are not listed. Activity calls are given as the source filed them. Unless noted, the call rests on the fitted dose curve; in most records, active means well fitted curve in the direction sought with a large enough effect; inconclusive means small, poorly fitted or top-dose-only effect, or another doubt; inactive means no such curve, though single readings can be large; an effect the other way counts as inactive or inconclusive.

The target in assay [1] is Lysosomal acid glucosylceramidase (Homo sapiens) (UniProt P04062). The experiment in a line: Glucocerebrosidase-p2 (AID 348; in the data active means potency below about 10 µM; further: potency means the concentration at half of the fitted maximal effect). The following applies: purified GBA, blue fluorogenic substrate, 40 min. The essentials:
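Compounds titrated from 0.6 nM upwards against 0.2 nM enzyme in pH 5.9 citric acid/KH2PO4, taurocholate, tween-20; blue fluorogenic substrate 80 uM, 40 min room temperature, stopped and read Ex 365/Em 440 for AC50.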

The nature of assay [2]: AP1 Signaling Pathway (AID 357; active means well fitted curve in either direction with a large enough effect, not every such curve was filed as active; further: on the % scale 0 is the no-effect control and ±100 the full control effect). The following applies: ME-180 AP-1-bla reporter, EGF-induced, beta-lactamase ratio, 5 h; at 7.69 µM (top of the series) unless noted. In a few lines: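 Cells are seeded overnight, exposed to compound titrations and an EC50 level of EGF for 5 hours at 37 °C, then loaded with CCF4 dye for 2.5 hours. Beta-lactamase activity under the AP-1 element is read as a blue/green ratio.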

Assay [3] in a line: NFAT Signaling Pathway (AID 444; active means well fitted curve in either direction with a large enough effect, not every such curve was filed as active;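 further: carbachol stimulus at about its EC50 of 1 µM final; on the % scale 0 is the no-effect control and ±100 the full control effect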). The following applies: Jurkat NFAT-bla M1, carbachol, beta-lactamase ratio, 5 h; at 7.69 µM (top of the series) unless noted. The essentials:
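Read-out: CCF4 FRET ratio (460 nm/530 nm) after 1 h RT dye loading, used for %activity and AC50 from titration series. Cells: Jurkat NFAT-β-lactamase/M1 line, treated with compound plus 1 uM carbachol for 5 h, 37 °C.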

Assay [4] in a line: Stat Signaling Pathway (AID 446; active means well fitted curve in either direction with a large enough effect, not every such curve was filed as active;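 further: ME-180 cervical cancer cells given 40 pM IL-6 alongside compound; SIE-controlled beta-lactamase reporter measured as 460/530 nm FRET emission ratio; on the % scale 0 is the no-effect control and ±100 the full control effect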). The following applies: ME-180 SIE beta-lactamase reporter, IL-6 stimulated, 5 h; at 7.69 µM (top of the series) unless noted. In a few lines: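 IL-6/STAT signaling read in ME-180 cells via an SIE beta-lactamase reporter. Stimulus was 40 pM IL-6 (its AC50) for 5 hrs, so both activation and inhibition register.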
For assay [5], the target named is Glucocorticoid receptor (Homo sapiens) (UniProt P04150). Description: GR-GFP Redistribution (AID 450;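 active means compounds whose dose series gives a full or clear partial fitted curve of increased nuclear translocation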; further: potency means the concentration at half of the fitted maximal effect). The following applies: U2OS GR-GFP nuclear translocation, laser cytometry, 2 h.
Glucocorticoid receptor (Homo sapiens), sequence (P04150 whole entry, looked up): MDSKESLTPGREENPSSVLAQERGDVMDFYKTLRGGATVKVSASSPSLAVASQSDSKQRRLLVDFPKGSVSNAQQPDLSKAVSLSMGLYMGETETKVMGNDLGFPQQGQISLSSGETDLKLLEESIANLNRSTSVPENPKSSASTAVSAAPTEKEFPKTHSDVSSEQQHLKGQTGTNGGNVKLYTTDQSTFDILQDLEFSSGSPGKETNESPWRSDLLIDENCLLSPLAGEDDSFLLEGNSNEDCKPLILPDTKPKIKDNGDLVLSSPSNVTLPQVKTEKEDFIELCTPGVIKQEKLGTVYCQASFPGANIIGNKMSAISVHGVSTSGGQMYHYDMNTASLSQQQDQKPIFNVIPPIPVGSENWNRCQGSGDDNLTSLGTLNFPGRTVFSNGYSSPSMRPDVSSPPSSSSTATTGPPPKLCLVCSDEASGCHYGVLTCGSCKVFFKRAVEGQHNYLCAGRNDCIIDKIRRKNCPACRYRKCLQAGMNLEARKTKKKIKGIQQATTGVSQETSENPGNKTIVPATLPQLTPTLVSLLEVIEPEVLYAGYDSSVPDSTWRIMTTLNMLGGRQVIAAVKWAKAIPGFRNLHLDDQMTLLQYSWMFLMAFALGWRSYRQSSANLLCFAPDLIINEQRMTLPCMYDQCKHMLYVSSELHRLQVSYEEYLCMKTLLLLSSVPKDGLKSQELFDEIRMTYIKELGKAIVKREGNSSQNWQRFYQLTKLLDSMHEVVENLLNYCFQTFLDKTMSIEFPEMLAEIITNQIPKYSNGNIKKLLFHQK
Assay [6] has the same target. The experiment in a line: GR-EFC Redistribution (AID 451; calls by dose curve; further: potency means the concentration at half of the fitted maximal effect). The conditions noted are these: CHO-K1 GR-EFC translocation, beta-gal luminescence, 2 h. The essentials:
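Translocation of GR-ED fusion to nuclear EA restores b-gal, read by luminescence after 1 h room-temperature detection. Engineered CHO-K1 biosensor cells, 1,000/well, exposed 2 h at 37 C to titrations up to 46 uM final.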

The target in assay [7] is Mitogen-activated protein kinase 10 (Mus musculus) (UniProt Q61831). Description: JNK3 AlphaScreen Assay (AID 530; active means well fitted curve in either direction with a large enough effect, not every such curve was filed as active;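 further: kinase came from lysate of stimulated human HepG2 cells; signal reports phosphorylation of biotinylated GST-cJun 1-79 at Ser73 with 10 µM ATP; on the % scale 0 is the no-effect control and ±100 the full control effect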). The following applies: JNK3 lysate, c-Jun phosphorylation; series mostly up to 57.1 µM. In a few lines: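 Room-temperature AlphaScreen kinase assay; pre-activated HepG2 lysate as JNK3 source, biotin-GST-cJun(1-79) substrate, 10 uM ATP, compound 15 min preincubation.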
In general terms: Bead proximity is the source of the signal in Alpha formats.

Assay [8] deals with 3',5'-cyclic-AMP phosphodiesterase 4B (Homo sapiens) (UniProt Q07343). Description: qHTS Assay for Inhibitors of PDE-IV (AID 607; active means well fitted activation curve with a large enough effect in the main read-out, with a control signal flat, not every such curve was filed as active; further: % of control where 0% means no effect). The conditions noted are these: HEK293 ACTOne CNG channel cells, membrane potential fluorescence; series mostly up to 22.9 µM. In a few lines: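 Live HEK293 cells with a modified cyclic nucleotide-gated (CNG) channel report intracellular cAMP via membrane-potential dye fluorescence (ex 535/em 590 nm). Endogenous PDE-IV was targeted. Compounds were tested at up to 22.9 uM final; RO 20-1724 100 uM served as control.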
3',5'-cyclic-AMP phosphodiesterase 4B (Homo sapiens), sequence (Q07343 whole entry, looked up): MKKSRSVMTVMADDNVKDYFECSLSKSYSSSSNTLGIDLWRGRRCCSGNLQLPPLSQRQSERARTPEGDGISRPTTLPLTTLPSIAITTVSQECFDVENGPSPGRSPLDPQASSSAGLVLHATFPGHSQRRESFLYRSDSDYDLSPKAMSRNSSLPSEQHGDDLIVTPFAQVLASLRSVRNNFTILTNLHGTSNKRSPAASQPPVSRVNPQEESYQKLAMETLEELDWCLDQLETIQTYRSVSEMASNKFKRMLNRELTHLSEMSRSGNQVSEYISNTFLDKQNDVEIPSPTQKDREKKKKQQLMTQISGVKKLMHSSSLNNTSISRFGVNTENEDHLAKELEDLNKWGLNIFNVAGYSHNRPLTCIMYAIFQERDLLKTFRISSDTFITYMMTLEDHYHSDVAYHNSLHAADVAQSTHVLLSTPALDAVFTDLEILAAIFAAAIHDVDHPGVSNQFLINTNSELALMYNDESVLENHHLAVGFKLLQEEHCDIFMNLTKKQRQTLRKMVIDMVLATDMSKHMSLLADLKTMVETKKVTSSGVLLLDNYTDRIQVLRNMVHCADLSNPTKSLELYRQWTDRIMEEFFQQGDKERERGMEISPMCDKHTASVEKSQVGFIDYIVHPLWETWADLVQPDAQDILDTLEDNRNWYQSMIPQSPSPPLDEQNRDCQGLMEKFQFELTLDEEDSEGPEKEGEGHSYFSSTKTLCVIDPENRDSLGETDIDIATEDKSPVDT
Background: qHTS replaces the single test concentration by a dilution series.

The nature of assay [9]: qHTS Assay for Lipid Storage Modulators (AID 1519; calls by dose curve). The following applies: Drosophila S3 cells, BODIPY lipid droplet/cell ratio, laser cytometry, cells loaded with oleic acid; for activity change, negative = inhibition: at 57.5 µM (top of the series). The essentials:
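Cells seeded at 5,000 per well were treated with compounds over a concentration series and loaded with oleic acid (400 uM, as added). Lipid droplet fluorescence (488 nm excitation, 500-530 nm channel) was read by laser-scanning cytometry and normalized to 20 uM Triacsin C.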

The target in assay [10] is Dual specificity protein kinase CLK4 (Homo sapiens) (UniProt Q9HAZ1). Description: qHTS Assay for Inhibitors of CDC-like Kinase 4 (Kinase-Glo Assay) (AID 1770). Further: nearly all actives have a fitted effect of over 65% in size. Further: potency means the concentration at half of the fitted maximal effect. The conditions noted are these: recombinant Clk4, Kinase-Glo ATP depletion luminescence; series mostly up to 66.7 µM. In a few lines:
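Readout: Kinase-Glo luminescence from ATP left after a 4.5 h room-temperature reaction of 25 nM Clk4 with 100 uM RS peptide and 1 uM ATP (final). Buffer: 25 mM Tris pH 7.5, 10 mM MgCl2.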

Assay [11] has the same target. The experiment in a line: qHTS Assay for Inhibitors of CDC-like Kinase 4 (ADP-Glo Assay) (AID 1771). Further: nearly all actives have a fitted effect of over 70% in size. Further: potency means the concentration at half of the fitted maximal effect. The following applies: recombinant CLK4, ADP-Glo luminescence; series mostly up to 80 µM. In a few lines:
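Clk4 (25 nM) was incubated 1 hr at room temperature with 100 uM RS repeat peptide and 1 uM ATP in buffer with 2 mM MgCl2, 0.5 mM EGTA, 2.5 mM DTT. ADP formed was quantified by ADP-Glo luminescence.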

The target is the same in assay [12]. Description: qHTS Assay for Inhibitors of CDC-like Kinase 4 (ADP-FP Assay) (AID 1795). Further: nearly all actives have a fitted effect of over 60% in size. Further: potency means the concentration at half of the fitted maximal effect. The following applies: Transcreener ADP fluorescence polarization; series mostly up to 50 µM. In a few lines: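 FP readout: Orange Transcreener ADP2 tracer (4 nM) plus ADP antibody, read after 30 min at room temperature. Kinase step: 6.25 nM Clk4, 100 uM RS peptide, 1 uM ATP, pH 7.5, 1 h.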

The target of assay [13] is Ubiquitin carboxyl-terminal hydrolase 1 (Homo sapiens) (UniProt O94782). Description: Inhibitors of USP1/UAF1: Pilot qHTS (AID 504865).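 Further: rhodamine fluorescence freed from ubiquitin-rhodamine substrate followed over time; top concentration of the series differs between compounds; on the % scale 0 is the no-effect control and ±100 the full control effect; nearly all actives have a fitted effect of over 35% in size.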 The conditions noted are these: purified USP1/UAF1, Ub-rhodamine cleavage fluorescence; series mostly up to 54.9 µM. In a few lines: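 1nM USP1/UAF1 + cpd, 15 min RT; start w/ Ub-Rho 150nM final; kinetic FL 480/540 nm, 6 reads q60 s. Buffer 50mM HEPES pH 7.8, 0.5mM EDTA, 1mM TCEP, 0.01% Tween-20, 0.1 mg/ml BSA.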
Ubiquitin carboxyl-terminal hydrolase 1 (Homo sapiens), sequence (O94782 whole entry, looked up): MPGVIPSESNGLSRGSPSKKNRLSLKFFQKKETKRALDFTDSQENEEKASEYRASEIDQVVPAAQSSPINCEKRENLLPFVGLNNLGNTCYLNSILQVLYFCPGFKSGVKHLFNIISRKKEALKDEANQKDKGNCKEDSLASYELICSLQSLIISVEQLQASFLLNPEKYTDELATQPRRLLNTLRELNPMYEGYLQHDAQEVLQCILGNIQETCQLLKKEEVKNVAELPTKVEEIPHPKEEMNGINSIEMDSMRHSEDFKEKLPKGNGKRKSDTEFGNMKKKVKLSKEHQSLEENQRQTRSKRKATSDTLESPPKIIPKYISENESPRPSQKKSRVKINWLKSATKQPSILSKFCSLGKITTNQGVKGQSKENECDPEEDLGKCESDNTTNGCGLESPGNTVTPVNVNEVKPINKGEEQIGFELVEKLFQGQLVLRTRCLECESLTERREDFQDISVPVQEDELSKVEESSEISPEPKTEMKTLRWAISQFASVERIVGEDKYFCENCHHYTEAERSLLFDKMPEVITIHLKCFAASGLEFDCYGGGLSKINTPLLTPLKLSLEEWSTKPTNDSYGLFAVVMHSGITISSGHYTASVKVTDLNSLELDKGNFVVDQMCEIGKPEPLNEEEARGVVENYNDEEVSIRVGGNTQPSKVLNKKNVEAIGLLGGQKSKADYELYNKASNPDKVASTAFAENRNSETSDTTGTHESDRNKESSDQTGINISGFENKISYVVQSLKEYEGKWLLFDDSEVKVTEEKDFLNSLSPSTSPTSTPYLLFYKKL

Assay [14] concerns the target Cytochrome P450 1A2 (Homo sapiens) (UniProt P05177). Description: p450-cyp1a2 (AID 410; calls by dose curve; further: potency means the concentration at half of the fitted maximal effect). The conditions noted are these: recombinant CYP1A2, luciferin-ME demethylation, luminescence; series mostly up to 57 µM. The essentials: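 Human CYP1A2 (20nM) demethylated Luciferin-ME at its Km (100uM) in 100mM KPO4. After 10 min compound preincubation, NADPH regeneration ran the reaction 60 min at room temperature. Luciferin was read by luminescence, normalized to 57 uM furafylline.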

Assay [15] concerns the target Cytochrome P450 3A4 (Homo sapiens) (UniProt P08684). The experiment in a line: qHTS Assay for Activators of Cytochrome P450 3A4 (AID 885). Further: nearly all actives have a fitted effect of over 65% in size. The following applies: recombinant CYP3A4, Luciferin-PPXE luminescence, 60 min; series mostly up to 57.1 µM. In a few lines:
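Quantitative HTS format: compounds preincubated with 20nM human CYP3A4 and Luciferin-PPXE substrate at KM, reaction started by NADPH regeneration, stopped after 60 min, luciferase luminescence read 20 min later.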

Assay [16] is described as follows: qHTS Assay for Identification of Small Molecule Agonists for Hypoxia Response Element Signaling Pathway (AID 914; active means well fitted activation curve with a large enough effect in the signal ratio, with a control signal flat, not every such curve was filed as active; the % refers to the signal ratio; further: % of control where 0% means no effect). The following applies: ME-180 (cervical carcinoma) HRE-bla reporter, beta-lactamase ratio, CoCl2, 17 h; activation: stronger effect = higher value. In a few lines: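 qHTS titration; ME-180 HRE-bla cells; EC50 CoCl2 co-treatment, 17 h at 37 degrees Celsius; CCF4 dye, ex 405nm, em 460nm and 530nm; %Activity from ratio; AC50.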

Setting [17] is: measured here: cell count channel max response.
Setting [18] is: measured here: lipid channel max response.

Cytochrome P450 3A4 (Homo sapiens), sequence (P08684 whole entry, looked up): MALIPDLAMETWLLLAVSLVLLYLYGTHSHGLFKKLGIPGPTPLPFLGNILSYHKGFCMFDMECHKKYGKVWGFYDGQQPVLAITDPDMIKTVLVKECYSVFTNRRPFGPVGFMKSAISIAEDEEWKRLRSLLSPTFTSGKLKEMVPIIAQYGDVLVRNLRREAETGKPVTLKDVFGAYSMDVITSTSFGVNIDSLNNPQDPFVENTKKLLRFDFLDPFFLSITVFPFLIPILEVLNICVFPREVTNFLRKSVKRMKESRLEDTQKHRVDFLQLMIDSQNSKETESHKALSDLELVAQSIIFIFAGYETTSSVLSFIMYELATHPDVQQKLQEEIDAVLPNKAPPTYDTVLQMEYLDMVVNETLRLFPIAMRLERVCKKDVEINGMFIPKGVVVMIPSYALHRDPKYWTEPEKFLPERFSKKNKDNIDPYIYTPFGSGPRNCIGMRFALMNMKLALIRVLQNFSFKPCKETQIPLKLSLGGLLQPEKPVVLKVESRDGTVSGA
Cytochrome P450 1A2 (Homo sapiens), sequence (P05177 whole entry, looked up): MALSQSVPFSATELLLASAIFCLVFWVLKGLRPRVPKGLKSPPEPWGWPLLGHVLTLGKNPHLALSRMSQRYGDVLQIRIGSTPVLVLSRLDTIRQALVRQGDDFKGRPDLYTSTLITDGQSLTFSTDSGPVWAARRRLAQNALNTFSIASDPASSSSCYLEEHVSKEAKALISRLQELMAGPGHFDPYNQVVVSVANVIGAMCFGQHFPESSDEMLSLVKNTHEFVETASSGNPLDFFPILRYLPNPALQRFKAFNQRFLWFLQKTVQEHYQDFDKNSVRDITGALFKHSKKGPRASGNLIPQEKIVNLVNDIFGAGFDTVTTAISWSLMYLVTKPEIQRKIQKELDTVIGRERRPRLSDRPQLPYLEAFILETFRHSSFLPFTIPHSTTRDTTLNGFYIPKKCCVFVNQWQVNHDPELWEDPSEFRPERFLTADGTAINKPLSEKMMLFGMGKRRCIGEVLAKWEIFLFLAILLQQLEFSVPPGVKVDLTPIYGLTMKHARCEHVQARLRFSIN
Lysosomal acid glucosylceramidase (Homo sapiens), sequence (P04062 whole entry, looked up): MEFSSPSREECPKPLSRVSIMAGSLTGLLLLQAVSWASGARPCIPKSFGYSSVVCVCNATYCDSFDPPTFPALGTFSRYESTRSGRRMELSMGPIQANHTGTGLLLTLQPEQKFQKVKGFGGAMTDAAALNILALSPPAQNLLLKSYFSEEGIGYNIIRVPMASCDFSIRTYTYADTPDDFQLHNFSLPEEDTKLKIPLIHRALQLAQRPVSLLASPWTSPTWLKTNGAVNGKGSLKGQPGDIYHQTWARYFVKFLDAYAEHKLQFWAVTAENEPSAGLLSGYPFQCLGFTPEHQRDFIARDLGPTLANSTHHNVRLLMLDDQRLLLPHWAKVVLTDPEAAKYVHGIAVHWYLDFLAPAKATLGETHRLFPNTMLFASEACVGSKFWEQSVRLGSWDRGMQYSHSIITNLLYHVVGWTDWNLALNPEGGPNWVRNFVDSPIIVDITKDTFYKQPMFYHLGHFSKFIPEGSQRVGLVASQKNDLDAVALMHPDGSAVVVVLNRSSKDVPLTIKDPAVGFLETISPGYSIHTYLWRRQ
Dual specificity protein kinase CLK4 (Homo sapiens), sequence (Q9HAZ1 whole entry, looked up): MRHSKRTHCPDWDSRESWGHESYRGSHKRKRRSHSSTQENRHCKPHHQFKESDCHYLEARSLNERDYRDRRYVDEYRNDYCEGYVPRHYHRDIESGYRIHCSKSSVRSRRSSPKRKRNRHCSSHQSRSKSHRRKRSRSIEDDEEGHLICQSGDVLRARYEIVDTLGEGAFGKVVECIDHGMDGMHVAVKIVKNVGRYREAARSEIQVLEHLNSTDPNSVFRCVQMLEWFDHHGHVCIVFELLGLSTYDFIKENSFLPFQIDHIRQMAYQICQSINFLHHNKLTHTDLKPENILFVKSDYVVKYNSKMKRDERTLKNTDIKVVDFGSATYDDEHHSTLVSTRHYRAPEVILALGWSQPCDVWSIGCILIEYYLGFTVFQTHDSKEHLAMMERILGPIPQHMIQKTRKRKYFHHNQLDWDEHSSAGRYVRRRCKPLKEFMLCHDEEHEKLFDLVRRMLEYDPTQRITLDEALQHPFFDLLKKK

Take `COc1ccc(-n2c(=O)c(-c3ccc(F)cc3)nc3cnc(N4CCNCC4)nc32)cc1`: the Potency in assay [1] was > 11.4 µM (inactive); in assay [5], > 9.22 µM (inactive); in assay [6] it was > 46 µM (inactive). For the same compound, the activity change, negative = inhibition in assay [2] was -1.98% (inactive); in assay [3], 27.8% (inactive); in assay [9] it was 0.369% (inactive). The activity, negative = inhibition in assay [4] is 9.23% (inactive). For the same compound, the Potency entry in [7], in [8], in assay [10], in assay [11], in assay [12] and in [13] was “inactive” throughout. For the same compound, the max response in [9] (setting [17]) stood at 11.2%; in assay [9] (setting [18]) it was 12.6%.
Turning to `CN(C)Cc1ccccc1-c1nccc(Nc2ccc(F)cc2)n1`, the Potency in [1] is 10.8 µM (inactive); in assay [14] it was 3.16 µM (active); in assay [5], > 46 µM (inactive); in [6] it was > 46 µM (inactive). The activity change, negative = inhibition was 7.82% (inactive) in [2], -13.9% (inactive) in [3] and 5.52% (inactive) in [9]. Besides, the activity, negative = inhibition in assay [4] was -5.3% (inactive). Also, the Potency entry in assay [7], in [15], in [10], in assay [11], in [12] and in [13] was “inactive” in each case. For the same compound, the max response worked out at 21.6% in [9] (setting [17]) and 26.6% in [9] (setting [18]).
In the case of `COc1cccc(Cn2c(=O)c(CCc3ccccc3)nc3cnc(N4CCNCC4)nc32)c1`, the Potency in assay [1] is > 11.4 µM (inactive); in [14], 12.6 µM (active); in assay [5] it was > 9.22 µM (inactive); in assay [6] it was > 46 µM (inactive). The results for the activity change, negative = inhibition in assay [2], in assay [3] and in assay [9] were 4.19% (inactive), 19.7% (inactive) and 3.32% (inactive), respectively. For the same compound, in [4], the activity, negative = inhibition was -8.25% (inactive). Moreover, the Potency entry in assay [7], in assay [8], in [15], in assay [10], in [11] and in [12] was “inactive” throughout. The Potency entry in assay [13] was “inactive”. Further, the activation in assay [16] was 8.93% (inactive). Moreover, the max response in assay [9] (setting [17]) stood at 9.35%; in assay [9] (setting [18]), 12.1%.
On to `COc1ccccc1-c1ccc2ncnc(NC3CC3)c2c1`, for which the Potency in assay [1] is > 11.4 µM (inactive); in assay [5], > 46 µM (inactive); in assay [6], > 46 µM (inactive); in assay [10], 11.2 µM (active); in [11], 14.1 µM (active); in [12], 12.6 µM (active). The activity change, negative = inhibition in assay [2] is -1.03% (inactive); in assay [3] it was -1.81% (inactive); in assay [9] it was -9.29% (inactive). Also, in assay [4], the activity, negative = inhibition is -18.1% (inactive). Further, the Potency result in assay [7] and in assay [13] was “inactive” each time. The max response in [9] (setting [17]) was -20.8%; in assay [9] (setting [18]), -29.7%.
With `COc1ccccc1-c1nc(N(C)C)c2ccccc2n1`, the Potency in [1] was > 11.4 µM (inactive); in assay [14], 0.398 µM (active); in assay [5], > 46 µM (inactive); in [6], > 46 µM (inactive). Moreover, the activity change, negative = inhibition in [2] was 19.2% (inactive); in assay [3], -18.6% (inactive); in assay [9], -1.18% (inactive). Further, the activity, negative = inhibition in [4] was 31.2% (inactive). Besides, the Potency entry in assay [7], in assay [8], in assay [15], in assay [10], in assay [11] and in assay [12] was “inactive” in each case. Besides, in assay [13], the Potency entry is “inactive”. For the same compound, the max response in assay [9] (setting [17]) is 4.21%; in assay [9] (setting [18]), -1.67%.
